The source of these data is PubChem BioAssay (NCATS).

Records with an inconclusive call do not appear. Active and inactive are the calls of the source. Calls come from the whole dose curve; as a rule, active = well fitted cell-killing curve with a large enough effect; inconclusive = small, poorly fitted or top-dose-only effect, or effect the other way; inactive = no such curve, though single readings can be large or run the other way.
Potency is the fitted concentration of half-maximal effect.

One experiment in a line: Quantitative High-Throughput drug screen in 47 multiple myeloma cell lines against the NCATS MIPE library collection: XG1_PLB cell viability assay (AID 1919866). Note: nearly all actives have a fitted effect of over 35% in size. The conditions noted are these: CellTiter-Glo ATP, 48 h; series mostly up to 45.8 µM. In short, it runs like this:
(§1)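 ATP-based CellTiter-Glo luminescence after 48 h drug exposure (37 °C, 5% CO2) of 500 myeloma cells per well. DMSO-only wells set 100% viability, media-only wells 0%; MIPE 4.0 library added by pin tool.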
For the compound `c1ccc2c(CCNc3ccc(Nc4ccncc4)cc3)c[nH]c2c1`, the Potency was 20900 nM (active).
Turning to `O=C(O)c1ccc2c(c1)nc(Nc1cccc(Cl)c1)c1ccncc12`, the Potency is 4180 nM (active).
On the same count and under the same terms, next, `O=C(O)Cn1nnc(-c2cc(N3CCC(Oc4cc(F)ccc4Br)CC3)no2)n1`: “inactive”; `Nc1ccccc1NC(=O)c1ccc(CNc2nccc(-c3cccnc3)n2)cc1`: 1180 nM (active); `Cc1cn2cc(C(=O)N(C)CCO)cc(N[C@@H]3CCOc4cccc(C)c43)c2n1`: “inactive”.
Take `Cc1cn(-c2cc(NC(=O)c3ccc(C)c(Nc4nccc(-c5cccnc5)n4)c3)cc(C(F)(F)F)c2)cn1`: the Potency entry was “inactive”.
The same measure, in the same setting: next, `O=C(O)CCCc1c[nH]c2ccccc12`: “inactive”.
The same measure, in the same setting: next, `CCCn1c(=O)c2[nH]c(-c3cnn(Cc4cccc(C(F)(F)F)c4)c3)nc2n(CC)c1=O`: “inactive”; `O=C(C=Cc1cccnc1)NCCCCC1CCN(C(=O)c2ccccc2)CC1`: 1 nM (active); `CNC(=O)c1c(F)cccc1Nc1nc(Nc2cc3c(cc2OC)CCN3C(=O)CN(C)C)nc2[nH]ccc12`: 2350 nM (active).
Consider `COc1c(N2C[C@@H]3CCCN[C@H]3C2)c(F)cc2c(=O)c(C(=O)O)cn(C3CC3)c12`, for which the Potency result is “inactive”.
Still for that read-out and setting: next, `COc1cccc(-c2ccc(NC(=O)C3=C(C(=O)O)CCC3)c(F)c2)c1`: 4180 nM (active).
The same measure, in the same setting: then `CC=C1NC(=O)[C@H]2CSSCCC=C[C@H](CC(=O)N[C@H](C(C)C)C(=O)N2)OC(=O)[C@H](C(C)C)NC1=O`, with 26.4 nM (active).
On the same count and under the same terms, then `COc1ccc(CC2c3cc(OC)c(OC)cc3CC[N+]2(C)CCC(=O)OCCCCCOC(=O)CC[N+]2(C)CCc3cc(OC)c(OC)cc3C2Cc2ccc(OC)c(OC)c2)cc1OC` (stereo unspecified), with 1460 nM (active); and `Cc1cc(CN2CCN(c3c(Br)cnc4nc(-c5ccc(N6CCN(C)CC6)cc5)[nH]c34)CC2)no1`, with 2090 nM (active); and `COc1cc(C(=O)N2CCC(N3CCN(C)CC3)CC2)ccc1Nc1ncc2c(n1)N(C)c1ccccc1C(=O)N2C`, with 2640 nM (active).
As to `CCCNC(=O)Nc1ccc(Oc2ncnc3cc(OC)c(OC)cc23)cc1Cl`, the Potency result was “inactive”.
The same measure, in the same setting: then `O=C(O)CO.[NH2-].[NH2-].[Pt+2]`, with “inactive”; and `O=C1CCC[C@@H]2[C@H]3CCC[N+]4([O-])CCC[C@@H](CN12)[C@@H]34` (stereo partly specified), with “inactive”; and `CC1(C)CCC(c2ccc(Cl)cc2)=C(CN2CCN(c3ccc(C(=O)NS(=O)(=O)c4ccc(N[C@H](CCN5CCOCC5)CSc5ccccc5)c(S(=O)(=O)C(F)(F)F)c4)cc3)CC2)C1`, with 16600 nM (active).
Same read-out and setting: then `Cc1c(Cn2c(C)nc3c(C(=O)O)cc(N4CCOCC4)cc32)cccc1C(F)(F)F`, with 743 nM (active); and `CN[C@H]1CCc2cc(OC)c(OC)c(OC)c2-c2ccc(OC)c(=O)cc21`, with “inactive”; and `CCNC(=O)Nc1ccc2ncc(Nc3ccc(C)cc3)nc2n1`, with 332 nM (active).
Same read-out and setting: next, `COc1ccc(-c2cc3c(C)nc(N)nc3n(C3CCC(OCCO)CC3)c2=O)cn1` (stereo unspecified): 18.7 nM (active).
Turning to `c1cc(-c2cnn3cc(-c4ccc(OCCN5CCCCC5)cc4)cnc23)ccn1`, the Potency was 5900 nM (active).
The same measure, in the same setting: then `COc1cccc(Nc2c(C(N)=O)cnc3c(C)cc(S(=O)(=O)c4cccc(C(=O)N(C)C)c4)cc23)c1`, with “inactive”.
Same read-out and setting: then `C[C@@H](Oc1cc(-n2cnc3ccc(CN4CCN(C)CC4)cc32)sc1C(N)=O)c1ccccc1C(F)(F)F`, with 14.8 nM (active); and `CC(C)Nc1cc(C(F)(F)F)cc2nc(NC(=O)c3cccnc3)nn12`, with “inactive”.
Same read-out and setting: then `CC=CC1=C(C(=O)O)N2C(=O)[C@H](NC(=O)[C@H](N)c3ccc(O)cc3)[C@@H]2SC1`, with “inactive”; and `NCC(=O)Nc1ccc(-n2nc(C(F)(F)F)cc2-c2ccc3c(ccc4ccccc43)c2)cc1`, with 16600 nM (active); and `CC(=O)SC[C@@H](C)C(=O)N1CCC[C@H]1C(=O)N[C@@H](Cc1ccccc1)C(=O)O`, with “inactive”.
For the compound `CC(O)C1C(=O)N2C(C(=O)O)=C(SC3CNC(C(=O)N(C)C)C3)C(C)C12` (stereo unspecified), the Potency result is “inactive”.

A further experiment can be described thus: Quantitative High-Throughput drug screen in 47 multiple myeloma cell lines against the NCATS MIPE library collection: VP6_DJ cell viability assay (AID 1919867). Note: nearly all actives have a fitted effect of over 40% in size. Particulars: ATP luminescence, 48 h; series mostly up to 45.8 µM. In short, it runs like this:
as §1
Regarding `c1ccc2c(CCNc3ccc(Nc4ccncc4)cc3)c[nH]c2c1`, the Potency is 23500 nM (active).
Still for that read-out and setting: then `O=C(O)c1ccc2c(c1)nc(Nc1cccc(Cl)c1)c1ccncc12`, with 5900 nM (active); and `O=C(O)Cn1nnc(-c2cc(N3CCC(Oc4cc(F)ccc4Br)CC3)no2)n1`, with “inactive”; and `Cc1[nH]c2ccccc2c1CCNCc1ccc(C=CC(=O)NO)cc1`, with 18.7 nM (active).
The same measure, in the same setting: next, `Cc1cn(-c2cc(NC(=O)c3ccc(C)c(Nc4nccc(-c5cccnc5)n4)c3)cc(C(F)(F)F)c2)cn1`: “inactive”; `O=C(O)CCCc1c[nH]c2ccccc12`: 26400 nM (active).
Still for that read-out and setting: next, `O=C(C=Cc1cccnc1)NCCCCC1CCN(C(=O)c2ccccc2)CC1`: 18.7 nM (active).
Turning to `CC=C1NC(=O)[C@H]2CSSCCC=C[C@H](CC(=O)N[C@H](C(C)C)C(=O)N2)OC(=O)[C@H](C(C)C)NC1=O`, the Potency was 1 nM (active).
On to `COc1cc(C(=O)N2CCC(N3CCN(C)CC3)CC2)ccc1Nc1ncc2c(n1)N(C)c1ccccc1C(=O)N2C`, for which the Potency is 1180 nM (active).
Still for that read-out and setting: next, `O=C1CCC[C@@H]2[C@H]3CCC[N+]4([O-])CCC[C@@H](CN12)[C@@H]34` (stereo partly specified): 6620 nM (active).
Still for that read-out and setting: then `Cc1c(Cn2c(C)nc3c(C(=O)O)cc(N4CCOCC4)cc32)cccc1C(F)(F)F`, with 4180 nM (active); and `O=c1[nH]c(=O)n(C2CCCO2)cc1F` (stereo unspecified), with “inactive”; and `CCNC(=O)Nc1ccc2ncc(Nc3ccc(C)cc3)nc2n1`, with 662 nM (active).
The same measure, in the same setting: next, `Cc1ccc(C(=O)Nc2cccc(C(F)(F)F)c2)cc1-c1ccc2nc(NCCN3CCOCC3)ncc2c1`: 11800 nM (active); `COc1ccc(-c2cc3c(C)nc(N)nc3n(C3CCC(OCCO)CC3)c2=O)cn1` (stereo unspecified): 1 nM (active); `c1cc(-c2cnn3cc(-c4ccc(OCCN5CCCCC5)cc4)cnc23)ccn1`: 3720 nM (active).
With `COc1cccc(Nc2c(C(N)=O)cnc3c(C)cc(S(=O)(=O)c4cccc(C(=O)N(C)C)c4)cc23)c1`, the Potency entry was “inactive”.
As for `C[C@@H](Oc1cc(-n2cnc3ccc(CN4CCN(C)CC4)cc32)sc1C(N)=O)c1ccccc1C(F)(F)F`, the Potency is 18700 nM (active).
Same read-out and setting: next, `NCC(=O)Nc1ccc(-n2nc(C(F)(F)F)cc2-c2ccc3c(ccc4ccccc43)c2)cc1`: 18700 nM (active).
